Compound activity as filed in PubChem.
TRb-SRC2 inh: disrupts binding of human TR beta to SRC2. P10828. TRbeta-SRC2 peptide binding, fluorescence polarization; receptor liganded with 1 µM T3. Potency, µM (highest dose often 106 µM), for inactives: at the highest dose activity change, negative = inhibition, actives largely listed as inhibitors. hit rate 0.065% among 280,000. AID 1469;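 note: plate controls were bound peptide for no effect and peptide without receptor for full effect; nearly all actives have a fitted effect of over 50% in size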
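Assay buffer: 20 mM Tris-HCl, 100 mM NaCl, 10% glycerol, 1 mM EDTA, 0.01% NP-40, 1 mM DTT, 1 uM T3, 5% DMSO; TRb LBD 0.6 uM, Texas Red SRC2 20 nM; FP after 5 hr.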
Tau fibril ThT: tau fibrillization inhibition (ThT binding). P10636. recombinant tau K18 P301L, heparin-induced fibrillization, ThT fluorescence. Potency, µM (series often up to 57.4 µM), for inactives: top-dose activity, negative = inhibition, most hits filed as inhibitors. hit rate 2.1% among 270,000. AID 1460; note: nearly all actives have a fitted effect of over 55% in size
Target sequence (P10636 561-689 P618L limits assumed): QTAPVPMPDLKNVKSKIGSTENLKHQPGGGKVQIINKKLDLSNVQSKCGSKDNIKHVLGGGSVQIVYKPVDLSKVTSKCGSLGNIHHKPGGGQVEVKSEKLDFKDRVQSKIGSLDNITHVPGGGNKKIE
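Heparin-induced fibrillization of the P301L-mutant K18 repeat-domain fragment of human tau was followed by ThT binding in quantitative high-throughput format.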
GoLoco inh red: RGS12 GoLoco-Gai1 interaction inhibition; AID 880; hit rate 0.44% among 230,000; Potency, µM (top dose mostly 61.6 µM), for inactives: top-dose activity, negative = inhibition, actives largely listed as inhibitors; Gai1:RGS12 GoLoco peptide FP, rhodamine, 10 min; P63096; active = well fitted inhibition curve with a large enough effect, not every such curve was filed as active; inactive = no such curve, though single readings can be large or run the other way; note: nearly all actives have a fitted effect of over 30% in size
Target sequence (P63096 whole entry, looked up): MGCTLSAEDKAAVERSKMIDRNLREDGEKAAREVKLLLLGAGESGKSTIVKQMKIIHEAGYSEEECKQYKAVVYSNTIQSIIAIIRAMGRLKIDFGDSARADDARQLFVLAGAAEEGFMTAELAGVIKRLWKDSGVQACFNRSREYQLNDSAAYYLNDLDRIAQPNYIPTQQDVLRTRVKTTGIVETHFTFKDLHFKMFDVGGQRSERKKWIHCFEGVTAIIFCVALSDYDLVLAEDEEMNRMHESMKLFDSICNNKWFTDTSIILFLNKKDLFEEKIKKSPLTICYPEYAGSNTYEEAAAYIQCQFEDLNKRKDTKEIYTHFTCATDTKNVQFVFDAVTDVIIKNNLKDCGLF
TR SRC2 fluor cs: Texas Red fluorescence interference in TRb-SRC2 counter-screen. TRb/SRC2 Texas Red total fluorescence interference. Potency, µM (series often up to 106 µM), for the others: at the highest dose fluorescence change, negative = quenching. hit rate 0.29% among 280,000. AID 1479; active = well fitted curve in either direction with a large enough effect; inconclusive = small, poorly fitted or top-dose-only effect
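Human TRb ligand-binding domain at 0.6 uM with 20 nM Texas Red SRC2 peptide in Tris buffer containing 1 uM T3 and 5% DMSO, incubated with compound 5 h at ambient temperature. Total fluorescence (555/632 nm) calculated as parallel + 2 × perpendicular.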
Tau fluor counter: counter-screen for tau fibril formation inhibitors; AID 1463; Potency, µM (doses to about 57.7 µM), for inactives: top-dose activity change, negative = decrease; tau K18 P301L (four-repeat tau fragment) Alexa594 fluorescence, heparin fibrillization; hit rate 0.93% among 280,000; note: nearly all actives have a fitted effect of over 55% in size
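Human K18 P301L tau (15 uM unlabeled plus 0.24 uM Alexa 594-labeled, final) in 100 mM sodium acetate pH 7 was mixed with compound and 20 uM heparin and incubated 6 hr at 37 C.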
Tau fibril FP: blocks human tau fibril formation measured by polarization; K18 P301L tau heparin fibrillization, Alexa594 FP, 6 h; Potency, µM (titrated, usually from 57.7 µM), inactives show top-dose activity, negative = inhibition, hits mostly inhibitors; hit rate 0.39% among 280,000; P10636; note: nearly all actives have a fitted effect of over 55% in size
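Compound effects on tau fibrillization are measured by Alexa 594 fluorescence polarization (ex 555, em 632 nm). K18 P301L tau is used at 15 uM with 0.24 uM labeled tracer, and 20 uM heparin induces aggregation over 6 hr at 37 C.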
An asterisk follows results filed as active; ? = inconclusive; / = not tested or not shown; [ ] = remark or other dose. A selection: hits, their analogues and other compounds. The true share with any hit is near 3.1%. Unless noted, calls come from the whole dose curve; as a rule, active = well fitted curve in the direction sought with a large enough effect; inconclusive = small, poorly fitted or top-dose-only effect, or another doubt; inactive = no such curve, though single readings can be large; an effect the other way counts as inactive or inconclusive. Unless noted, % is set by controls: 0 for no effect and ±100 for the full control effect; potency is the fitted concentration of half-maximal effect.

SMILES | TRb-SRC2 inh | Tau fibril ThT | GoLoco inh red | TR SRC2 fluor cs | Tau fluor counter | Tau fibril FP
CNC(=S)N=Nc1c(O)[nH]c2ccccc12 | 1% | ? | 0% | -6% | -18% | -15%
CCN(CC)CCN(Cc1cc2cc(C)ccc2[nH]c1=O)C(=S)NCc1ccco1 | 9% | 4% | -3% | 1% | 0% | 0%
CCOc1ccc(NC(=O)c2c(NCc3cccs3)sc3c2CCCCC3)cc1 | 0% | ? | / | 0% | ? | -4%
Nc1c(C(=O)c2ccc(Br)s2)oc2ccccc12 | -4% | 10µM* | 2% | -5% | ? | 13%
O=C(CN1C(=O)c2ccccc2C1=O)Nc1cccc([N+](=O)[O-])c1 | 3% | -8% | 9% | -7% | -14% | -5%
CC(=O)Nc1ccc(C)c([N+](=O)[O-])c1 | -3%[53 µM] | -2% | 4% | 1%[53 µM] | -1% | 6%
Cc1ccccc1N=Nc1c(C)[nH]n(-c2ccccc2)c1=O | 6% | -17% | 8% | -6% | -17% | 2%
CCOc1ccc(NC(=O)c2c(NCc3sccc3C)sc3c2CCCCC3)cc1 | 1% | 14µM* | / | 1% | ? | ?
COc1ccc(/C=N/NC(=O)c2cccc([N+](=O)[O-])c2)cc1OC(=O)c1ccccc1 | -13% | -21% | 15% | 0% | 11µM*[quencher] | -5%
Cc1ccc(S(=O)(=O)NN2C(=O)c3ccccc3NC2c2ccccc2O)cc1 (stereo not drawn) | 8% | 4% | -32% | -2% | -20% | 7%
COc1ccc(/C=C/C(=O)c2ccccc2)c(OC)c1 | -1% | ? | 11% | -4% | -10% | 3%
CNc1ccc(C(=O)c2ccccc2C(=O)O)cc1[N+](=O)[O-] | -2% | -3% | -11% | -4% | 3% | -7%
C=CCOc1ccc2c(c1)C(=NO)c1cc(OCC=C)ccc1-2 | 3% | 7.9µM* | -1% | 2% | ? | ?
O=C(/C=C\Nc1ccc2c(c1)OCO2)c1ccc(Cl)s1 | 0% | 2.8µM* | 7% | 0% | -17% | -4%
CCS(=O)(=O)c1ncc(Cl)c(C(=O)Nc2c(C(=O)Nc3cccc(C)c3)oc3ccccc23)n1 | -1% | 4µM* | / | 5% | ? | -11%
Cc1ccc2nc(CSc3nc(C)ccc3C#N)[nH]c2c1 | -11% | 11µM* | 0% | -9% | ? | 2%
CC(=O)Nc1sc(N/N=C\c2ccccc2)nc1-c1cccs1 | -3% | 10µM* | 26% | 1% | ? | -6%
CCCCn1c(O)c(/C=C2\C=NN=C2c2ccccc2)sc1=S | -4% | -11% | 6% | -1% | ? | 11µM*
c1csc(C2Nc3cccc4cccc(c34)N2)c1 | 0% | 11µM* | -6% | -18% | 16µM*[quencher] | ?
CC(C)C(=O)Nc1nnc(SCc2cccc(F)c2)s1 | -3% | -1% | 12% | 0% | 3% | 6%
COCCN=c1scc(-c2ccc3c(c2)NC(=O)CO3)n1/N=C(\C)c1ccc(O)cc1 | -4% | 14µM* | 11% | 1% | 14µM*[quencher] | ?
CC(C)(C)C1CCC(OC(=O)C[N+]2(C)CCCCC2)CC1 (stereo not drawn) | 6% | -4% | 8.9µM* | -1% | -7% | 3%
CCOC(=O)CN1C(=O)S/C(=C/c2ccc(N3CCCCC3)o2)C1=O | -9% | ? | -19% | 0% | -6% | 0%
COc1ccc(Nc2nnc(-c3cc4c(ccc5ccccc54)oc3=O)s2)cc1 | -2% | 5µM* | / | 6% | ? | 3%
CCN1C(=O)c2ccccc2Sc2ccc(NC(=O)N3CCN(c4cc(C)ccc4C)CC3)cc21 | -1% | -15% | / | -2% | -21% | -2%
SMILES | TRb-SRC2 inh | Tau fibril ThT | GoLoco inh red | TR SRC2 fluor cs | Tau fluor counter | Tau fibril FP
Cc1noc(C)c1-c1nccc(NCc2ccccc2)n1 | / | / | 7.1µM* | / | / | /
CCCC1OC23CCCCC2C(C#N)(C(=N)O3)C1(C#N)C#N (stereo not drawn) | -21% | ? | 28µM* | 9% | -9% | -12%
Cc1ccc(C(=O)N2CCCC(C(=O)c3cc(F)ccc3F)C2)s1 (stereo not drawn) | 11% | 0% | 17% | 0% | 2% | -3%
COc1cc(OC)c(NC(=O)Nc2sc3nc4n(c(=O)c3c2C)CCC(C)CC4)cc1Cl (stereo not drawn) | 7% | ? | / | 2% | 4µM*[quencher] | 11%
COc1ccc(NS(=O)(=O)c2cc(NC(=O)C3CC3)ccc2N2CCCCC2)cc1 | 0% | -8% | 7% | -2% | ? | ?
CC1=NOC(=O)/C1=C\c1ccc(-c2ccc(Cl)cc2Cl)o1 | -17% | 20µM* | 38% | -1% | ? | -5%
CCOC(=O)c1c(/N=C/c2cccc([N+](=O)[O-])c2O)sc2c1CCC2 | -4% | 16µM* | 10% | -3% | -27% | -7%
CCc1nnc(NS(=O)(=O)c2ccc(NS(=O)(=O)c3ccc(NC(C)=O)cc3)cc2)s1 | 2% | -1% | 20% | -2% | -3% | 0%
CC(C)CC(=O)Nc1ccccc1OCc1cc(=O)n2ccccc2n1 | 0% | 6% | / | -2% | 10% | 3%
CCOc1ccccc1Nc1sc(C(=O)c2ccccc2)c(N)c1C(=O)Nc1ccccc1 | 3% | -7% | / | -20% | -13% | 0%
CC1(C)Cc2c(c(N3CCOCC3)nc3sc4c(NN)ncnc4c23)CS1 | -2% | -22% | 11% | 0% | ? | 5%
COc1ccc(C)cc1NC(=O)C1CCCN(c2ncnc3onc(C)c23)C1 (stereo not drawn) | 12% | -5% | / | -3% | -17% | -6%
NS(=O)(=O)c1ccc(NN=C2CCN(Cc3ccccc3)CC2)c([N+](=O)[O-])c1 | -7% | 25µM* | -3% | -4% | -27% | 12%
COc1ccccc1/C=C/C(=O)NCC(=O)N/N=C/c1ccccc1[N+](=O)[O-] | 4% | ? | -1% | -4% | -27% | 3%
N=C(N)S/C=C\C(=O)O | 0% | 28µM* | -8% | 0% | -19% | ?
Cc1ccc2c(c1)-c1nc(-c3ccc(Cl)cc3)cc(-c3coc4ccccc4c3=O)c1CO2 | 0% | -5% | / | 10µM*[quencher] | -11% | -1%
COc1ccc(-c2nc(SCC(=O)NC3CCCC3)c(-c3ccc(F)cc3)[nH]2)cc1OC | -1% | ? | / | -3% | 13µM*[quencher] | ?
CCCCn1nnnc1SCC(=O)Nc1ccc(N(C)C)cc1 | 11% | ? | 10µM* | 0% | -20% | 11%
Oc1ccc(N=Cc2ccc(O)c(O)c2)cc1 | 1% | 3.2µM* | 16µM* | -7% | ? | 8.9µM*
